Our source for the z-score and composite z-score values is PubChem BioAssay.

Assay [1] in a line: resazurin metabolic signal in HepG2 cells – cell-based, resazurin fluorescence, 24 h, PK04 Diversity Set, profiling panel (AID 1172). Note: test concentration not given here. To be noted: HepG2 viability, higher = more signal. (Alamar Blue is a resazurin reagent that responds to reducing activity.)
A short description of assay [2]: budding yeast growth changes without added modifier – OD600, strain BY4716, 24 h, basal condition, primary screen (AID 1173). To be noted: S. cerevisiae BY4716 growth, OD600, 24 h; higher = more signal, called active from +8 up or from −8 down.
Assay [3] is described as follows: viability profiling in MM1S myeloma cells – cell-based, resazurin fluorescence, basal, 24 h, PK04 Diversity Set, profiling panel (AID 1174).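 Note: MM1S multiple myeloma cell line; test concentration not given here.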 Particulars: higher = more signal, called active from +8 up or from −8 down.
In assay [4] the target is Dihydroorotate dehydrogenase (quinone), mitochondrial (Plasmodium falciparum (isolate 3D7)) (UniProt Q08210). As to the kind of experiment: inhibition of P. falciparum DHODH – biochemical, C-terminal His tag, absorbance 600 nm, primary screen (AID 1175).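 Note: recombinant parasite enzyme with a five histidine tag at its C terminus; test concentration not given here.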 To be noted: PfDHODH enzyme, DCIP absorbance 600 nm; higher = more signal, called active from +8 up or from −8 down.
Assay [5] is described as follows: inhibition of PAO1 biofilm formation – strain PAO1, LB-PBS medium, absorbance 600 nm, primary screen (AID 1176). Note: test concentration not given here. Particulars: P. aeruginosa PAO1 growth/biofilm, A600, 12 h; higher = more signal.
Assay [6] can be described thus: growth modulation of vineyard yeast isolate – strain RM11-1a, OD600, basal, 24 h, primary screen (AID 1177).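 Note: cultures grown under basal conditions with no added stressor; test concentration not given here.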 To be noted: S. cerevisiae RM11-1a growth, OD600, 24 h; higher = more signal, called active from +8 up or from −8 down.
Assay [7] in a line: growth of efflux-deficient E. coli DRC39 – strain DRC39, OD650, 24 h, E. coli filamentation inducers, primary screen (AID 1178).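 Note: growth measured as culture turbidity by optical density at 650 nm; test concentration not given here.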 To be noted: E. coli DRC39 acrAB, higher = more signal, called active from +8 up or from −8 down.
Assay [8] can be described thus: growth of efflux-deficient E. coli DRC39 – strain DRC39, OD650, 48 h, E. coli filamentation inducers, primary screen (AID 1179).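 Note: screen aims at cell division blockers that make cells filament.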 Particulars: E. coli DRC39 delta-acrAB growth, higher = more signal, called active from +8 up or from −8 down.
The nature of assay [9]: viability profiling in RPMI8226 myeloma cells – cell-based, resazurin fluorescence, basal, 24 h, PK04 Diversity Set, profiling panel (AID 1180).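 Note: RPMI8826 multiple myeloma cell line at 5000 cells per well; test concentration not given here.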 To be noted: higher = more signal.
Assay [10] deals with E3 ubiquitin-protein ligase XIAP (Homo sapiens) (UniProt P98170). As to the kind of experiment: small molecules binding XIAP protein – biophysical, small-molecule microarray, fluorescence 635 nm, primary screen (AID 1181).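 Note: score merges 667 nm emission and signal to noise over triplicate slides.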 To be noted: higher = more signal.

The source made the active and inactive calls. Unless noted, the rule behind the calls is not given here.

Sequence of Dihydroorotate dehydrogenase (quinone), mitochondrial (Plasmodium falciparum (isolate 3D7)) (Q08210 whole entry, looked up): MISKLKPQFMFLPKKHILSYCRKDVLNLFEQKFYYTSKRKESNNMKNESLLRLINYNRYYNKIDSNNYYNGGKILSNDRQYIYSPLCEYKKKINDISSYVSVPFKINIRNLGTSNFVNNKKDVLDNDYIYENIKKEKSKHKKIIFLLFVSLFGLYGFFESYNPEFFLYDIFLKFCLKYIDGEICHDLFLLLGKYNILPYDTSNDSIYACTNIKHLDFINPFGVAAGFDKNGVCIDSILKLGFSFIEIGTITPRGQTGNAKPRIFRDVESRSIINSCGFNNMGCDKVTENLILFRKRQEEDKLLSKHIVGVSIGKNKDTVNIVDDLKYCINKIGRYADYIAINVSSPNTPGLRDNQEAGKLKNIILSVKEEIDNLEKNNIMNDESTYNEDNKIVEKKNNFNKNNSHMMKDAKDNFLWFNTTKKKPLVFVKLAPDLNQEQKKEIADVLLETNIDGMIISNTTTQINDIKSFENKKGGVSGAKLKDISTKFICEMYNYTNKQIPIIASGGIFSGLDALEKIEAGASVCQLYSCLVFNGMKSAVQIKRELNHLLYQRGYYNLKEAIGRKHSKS
Sequence of E3 ubiquitin-protein ligase XIAP (Homo sapiens) (P98170 whole entry, looked up): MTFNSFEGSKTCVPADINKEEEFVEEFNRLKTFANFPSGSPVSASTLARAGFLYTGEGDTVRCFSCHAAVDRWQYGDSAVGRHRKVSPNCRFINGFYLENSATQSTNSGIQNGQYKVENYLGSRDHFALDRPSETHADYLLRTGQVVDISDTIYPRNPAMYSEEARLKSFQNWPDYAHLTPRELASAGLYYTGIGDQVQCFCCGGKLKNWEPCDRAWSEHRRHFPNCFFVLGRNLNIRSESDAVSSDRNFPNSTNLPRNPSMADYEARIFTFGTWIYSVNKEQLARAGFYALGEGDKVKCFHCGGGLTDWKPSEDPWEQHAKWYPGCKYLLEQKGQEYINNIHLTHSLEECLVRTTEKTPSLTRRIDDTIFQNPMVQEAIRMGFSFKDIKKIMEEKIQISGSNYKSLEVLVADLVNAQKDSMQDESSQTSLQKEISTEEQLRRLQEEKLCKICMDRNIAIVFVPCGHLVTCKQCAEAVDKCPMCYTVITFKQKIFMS

Take `CC(=O)NCCCC[C@@H]1NC(=O)[C@@H]2C[C@H](C(=O)NCCCCCC[N+](C)(C)C)[C@H](c3cccc(OCCO)c3)N2C1=O`: the z-score was -0.29 in assay [1]; 1.05 (inactive) in assay [2]; -0.147 (inactive) in assay [3]; 0.118 (inactive) in assay [5]; 1.44 (inactive) in assay [6]; -0.119 (inactive) in assay [7]. In addition, the z-score in assay [8] was -0.42 (inactive); in assay [9] it was -0.536. For the same compound, the composite z-score was -0.908 (inactive) in assay [4] and -0.36 in assay [10].

For `CCOC(=O)C1=CC[C@@H](c2cccc(Cl)c2)N(S(=O)(=O)c2ccc(C)cc2)[C@H]1c1ccc(C#N)cc1`, the z-score in assay [1] is 0.697; in assay [2] it was 2.09 (inactive); in assay [3] it was -0.39 (inactive); in [5], 1.68 (inactive); in [6], 0.834 (inactive); in [7], -0.905 (inactive). The z-score was -0.314 (inactive) in assay [8] and -1.42 in assay [9]. Further, the composite z-score in assay [4] is 0.21 (inactive); in assay [10], -0.38.

Consider `O=C(CS)NCCCCCCNC(=O)[C@H]1C[C@H]2C(=O)N3CCC[C@H]3C(=O)N2[C@H]1c1ccc(O)cc1`, for which the z-score in [1] was 0.301; in [2], 0.152 (inactive); in assay [3], -0.868 (inactive); in assay [5], 0.0499 (inactive); in [6], -0.458 (inactive); in [7], -0.144 (inactive). The results for the z-score in assay [8] and in assay [9] were -0.516 (inactive) and -0.563, respectively. For the same compound, the composite z-score in assay [4] is -0.504 (inactive); in assay [10], 0.115.

In the case of `COCCOC(=O)N1C(=O)[C@@]2(c3cc(C#CC4(O)CCCCCC4)ccc31)[C@H](c1ccc(O)cc1)N1[C@H](c3ccccc3)[C@H](c3ccccc3)OC(=O)[C@H]1[C@@H]2C(=O)N1CCc2cc(OC)c(OC)cc2C1`, the z-score in [1] was 2.14; in assay [2], -0.169 (inactive); in [3], 0.493 (inactive); in assay [5], -0.0242 (inactive); in assay [6], -0.592 (inactive); in assay [7], 0.351 (inactive). The z-score in assay [8] was -0.8 (inactive); in assay [9], 0.0494. In addition, the values for the composite z-score in assay [4] and in [10] were -0.102 (inactive) and -0.313, respectively.

For the compound `COc1ccc([Si](C)(C)[C@@H]2[C@@H](CCO)O[C@]3(C(=O)N(Cc4ccc(N5C(=O)c6cccc7cccc5c67)cc4)c4ccccc43)[C@H]2C)cc1`, the z-score in [1] was -0.454; in assay [2], 0.338 (inactive); in assay [3], -0.898 (inactive); in assay [5], 1.51 (inactive); in assay [6] it was 3.87 (inactive); in assay [7] it was 1.68 (inactive). Moreover, the z-score in assay [8] is 1.19 (inactive); in [9], -4.48. Moreover, the composite z-score in assay [4] was -0.774 (inactive); in [10], 0.0623.

Regarding `C=CC[C@@]1(C(N)=O)N=C(c2ccc(OCCCO)cc2)O[C@@H]1c1ccccc1N=[N+]=[N-]`, the z-score in assay [1] is 0.895; in assay [2], -1.08 (inactive); in [3] it was 0.694 (inactive); in [5], 0.401 (inactive); in assay [6] it was 0.178 (inactive); in assay [7], 0.951 (inactive). The z-score was -0.0342 (inactive) in [8] and 0.502 in [9]. For the same compound, the composite z-score in [4] was 0.832 (inactive); in [10], 0.0896.

For `COCCOC(=O)N1C(=O)[C@@]2(c3cc(C#Cc4ccc(OC)cc4)ccc31)[C@H](c1ccc(O)cc1)N1[C@H](c3ccccc3)[C@H](c3ccccc3)OC(=O)[C@H]1[C@@H]2C(=O)N1CCN(c2ncccn2)CC1`, the z-score is 0.202 in assay [1]; 1.03 (inactive) in assay [2]; 0.292 (inactive) in assay [3]; 0.173 (inactive) in [5]; 1.75 (inactive) in [6]; 0.307 (inactive) in assay [7]. For the same compound, the figures for the z-score in assay [8] and in assay [9] were -0.0695 (inactive) and 0.138, respectively. Further, the composite z-score in assay [4] is 0.0094 (inactive); in assay [10], -0.224.

Consider `C=CCN1Cc2ccccc2C[C@@]2(COC(c3ccc(OCCCO)cc3)=N2)C1=O`, for which the z-score in [1] is 0.344; in [2], -2.27 (inactive); in assay [3], -8.12 (active); in assay [5], -0.127 (inactive); in [6] it was 1.04 (inactive); in assay [7] it was 1.32 (inactive). Besides, the z-score is 1.14 (inactive) in [8] and -4.61 in [9]. Besides, the composite z-score in assay [4] was -0.993 (inactive); in assay [10], 0.236.

For `CCOC(=O)C[C@H]1[C@H](OC(=O)c2ccccc2-c2ccccc2)[C@@H](NC(=O)c2ccc(-c3ccccc3)cc2)c2cc(OCCCO)ccc2N1C(=O)c1ccccc1`, the z-score in [1] was -0.607; in assay [2], 0.579 (inactive); in [3], 0.633 (inactive); in assay [5], -0.341 (inactive); in assay [6] it was 1.61 (inactive); in assay [7], 1.39 (inactive). Also, the values for the z-score in assay [8] and in assay [9] were 0.53 (inactive) and 0.608, respectively. Further, the composite z-score in [4] was 1.03 (inactive); in assay [10] it was -0.121.

Turning to `COCCOC(=O)N1C(=O)[C@@]2(c3cc(C#Cc4ccc(OC)cc4)ccc31)[C@H](c1ccc(OCCO)cc1)N1[C@H](c3ccccc3)[C@H](c3ccccc3)OC(=O)[C@H]1[C@@H]2C(=O)N1CCc2cc(OC)c(OC)cc2C1`, the z-score in [1] was 1.04; in assay [2], 2.62 (inactive); in [3], 1.02 (inactive); in assay [5], 3.34 (inactive); in assay [6] it was 3.55 (inactive); in [7] it was -0.148 (inactive). Further, the z-score in [8] is 0.0574 (inactive); in assay [9], 0.928. The figures for the composite z-score in [4] and in assay [10] were -0.0321 (inactive) and -0.0476, respectively.

In the case of `CCCNC(=O)[C@@]1(c2ccc([N+](=O)[O-])cc2)CC(=O)N(CC23CC4CC(CC(C4)C2)C3)[C@@H]1c1ccc(CO)cc1I`, the z-score in [1] was -2.95; in assay [2], 0.285 (inactive); in assay [3], -3.47 (inactive); in assay [5], 0.32 (inactive); in [6] it was 1.34 (inactive); in [7], -0.643 (inactive). Also, the z-score was 0.198 (inactive) in [8] and -4.07 in assay [9]. Also, the composite z-score in assay [4] is 0.286 (inactive); in assay [10], -0.0749.

Turning to `COCCOC(=O)N1C(=O)[C@@]2(c3cc(C#CCC(C(=O)OC)C(=O)OC)ccc31)[C@H](c1ccccc1OCCO)N1[C@H](c3ccccc3)[C@H](c3ccccc3)OC(=O)[C@H]1[C@@H]2C(=O)Nc1nc2ccccc2s1`, the z-score was 0.513 in assay [1]; -0.561 (inactive) in assay [2]; 0.951 (inactive) in assay [3]; 3.41 (inactive) in [5]; -0.929 (inactive) in assay [6]; 1.28 (inactive) in [7]. In addition, the z-score is 1.76 (inactive) in assay [8] and 0.599 in assay [9]. For the same compound, the composite z-score is -1.19 (inactive) in assay [4] and -0.0785 in assay [10].
